HCV inh = HCV inhibition. Huh7.5.1 HCVcc-Cre infection, luciferase reporter, 44 h. Potency, µM (series often up to 41.8 µM), inactives show top-dose activity change, negative = inhibition, most hits filed as inhibitors. 340,000 tested, 3.4% active. AID 651820; active = well fitted inhibition curve with a large enough effect; inconclusive = small, poorly fitted or top-dose-only effect, or another doubt; inactive = no such curve, though single readings can be large or run the other way
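Compounds are dispensed onto cells plated 4 h earlier at 1,000 per well, with HCVcc-Cre virus (about 0.5 moi) added next. Following 44 h of culture, luminescent signal is measured for 15 sec after 15 min with substrate at room temperature.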
VACV mCherry inh = vaccinia inhibition (mCherry reporter) | Vaccinia virus mCherry reporter infection, fluorescence | Potency, µM (doses to about 36.5 µM), without a hit: top-dose activity change, negative = inhibition, hits mostly inhibitors | 310,000 tested, 0.63% active; calls by dose curve; tested in A549 cells; note: nearly all actives have a fitted effect of over 35% in size
Vaccinia Venus = inhibitors of vaccinia virus (Venus reporter) | Vaccinia virus Venus reporter expression, fluorescence | Potency, µM (doses to about 36.5 µM), inactives show top-dose activity change, negative = inhibition, usual class: inhibitors | 330,000 tested, 0.46% active | AID 720580; calls by dose curve; tested in A549 cells; note: nearly all actives have a fitted effect of over 30% in size
Active calls of the source: *; i = inactive; ? = inconclusive; . = no result shown; [ ] = another dose, or the depositor's remark. Sampled rows, rich in hits. Any-hit rate of the full collection: about 3.3%. % is set by controls: 0 for no effect and ±100 for the full control effect; potency is the fitted concentration of half-maximal effect.

SMILES	HCV inh	VACV mCherry inh	Vaccinia Venus
S=C(NCc1ccc(Cl)cc1)NC1CCN(Cc2ccccc2)CC1	4µM*	-12%	?
O=C(COC(=O)c1ccc2ncsc2c1)Nc1ccccc1Cl	11%	-21%	-14%
Cc1sc2ncnc(N3CCC(C(=O)Nc4cc(Cl)ccc4Cl)CC3)c2c1C	?	-5%	-14%
CCN(CCO)C(=O)c1cnn(-c2ncc3c(n2)-c2ccccc2CCC3)c1C1CC1	.	-18%	-19%
COc1ccc(Cl)c(S(=O)(=O)N2CCCC2)c1	-5%	-8%	0%
COc1cccc(/C=C/c2cnc3ccccc3n2)c1OC	.	-23%	52%
COc1ccc(C(=O)Nc2ccc(Nc3ccccc3)cc2)cc1[N+](=O)[O-]	11µM*	.	.
CCN(CC(=O)Nc1ccc(S(=O)(=O)N2CCCC2)cc1)Cc1ccccc1	-16%	-7%	-16%
COc1cccc(OCCCN2CCN(S(=O)(=O)c3ccc(NC(C)=O)cc3)CC2)c1	13µM*	.	.
CN(C)c1ccc(/C=C2\C=Cc3ccccc32)c(Cl)c1	.	i	-16%
CN(C)CCN(C)Cc1c2ccccc2c(CN(C)CCN(C)C)c2ccccc12	4µM*	-13%	-27%
O=C(NCCO)c1cc2c([nH]c3ccccc32)c(-c2ccc(F)cc2)n1	11µM*	-7%	-13%
CCOC(=O)C1=NOC2C3CC(C12)C1C(=O)N(CCc2ccc(OC)c(OC)c2)C(=O)C31 (stereo not given)	32%	.	.
COc1ccc(CCNC(=O)C(=O)NCC2OCCN2S(=O)(=O)c2ccc(Cl)cc2)cc1OC (stereo not given)	8.9µM*	-22%	-26%
CCOc1cc(N2CCOCC2)c(OCC)cc1NC(=O)CN1C(=O)N(C)C2(CCCCC2)C1=O	3%	.	.
O=C(Nc1ccc(N2CCOCC2)c(S(=O)(=O)Nc2ccccc2Cl)c1)c1ccc(F)cc1	10µM*	-12%	-21%
CN(C)/C=N/c1ncc(C(=O)c2ccc(-c3ccccc3)cc2)s1	11µM*	-25%	-28%
Cc1nc2ccc(S(=O)(=O)CCC(=O)Nc3ccc(C(C)C)cc3)cc2s1	.	-8%	-9%
O=c1c2c3c(sc2nc2n1CCC2)CCCCC3	?	-24%	-12%
O=C(c1n[nH]c2c1CCCC2)N1CCC(n2c(C3CCCO3)nc3ccccc32)CC1 (stereo not given)	.	-5%	0%
COc1ccc(Cn2c(SCC#N)nc3ccc(N4CCOCC4)cc3c2=O)cc1	5µM*	-23%	-12%
CCN(CCCNC(=O)c1ccc(Sc2ccc(F)cc2)c(NC(C)=O)c1)c1ccccc1	.	-13%	-14%
COc1ccc(/C=C2\Cc3ccccc3C2=O)cc1OC	-15%	-9%	-18%
COc1cc2c(cc1NC(=O)CN(C)Cc1ccc(OC)c(OC)c1)oc1ccccc12	3.5µM*	.	.
CN(C)/C=C(/C(=O)c1ccccc1)n1cncn1	3%	-7%	1%
SMILES	HCV inh	VACV mCherry inh	Vaccinia Venus
CC(C)C(=O)Nc1ccc(/C=C2\C=Cc3ccccc32)cc1	.	35%	-8%
CC(=O)N(O)c1ccc(/C=C2\C=Cc3ccccc32)cc1	.	-17%	-7%
Cc1cc(C)c(C#N)c(SCCS(=O)(=O)c2ccc(Cl)cc2)n1	?	4.5µM*	?
CC1CC(C)C(=O)[C@H](C(O)CC2CC(=O)NC(=O)C2)C1 (stereo not given in full)	.	2µM*	0.89µM*
N#CC(c1ccc(Cl)cc1)c1ccc2c(C(F)(F)F)cc(C(F)(F)F)nc2n1 (stereo not given)	?	.	14µM*
c1ccc(-c2nc(NCCCn3ccnc3)c3ccccc3n2)cc1	?	i	-13%
CCN1CCN(CCOc2ccccc2-c2ccccc2)CC1	-20%	.	.
COc1cc(=O)n2c(c1C(=O)N(C)Cc1nonc1C)CCN(Cc1ccc(C)cc1C)CC2	.	-18%	1%
CN(C(=O)COC(=O)c1ccc2c(c1)OCO2)c1c(N)n(Cc2ccccc2)c(=O)[nH]c1=O	-3%	-14%	-14%
Cc1nc(C(=O)Nc2cc(F)cc(Cl)c2)sc1C1(C)CC(c2ccccc2)=NO1 (stereo not given)	14µM*	-14%	?
CCN(c1ccccc1)S(=O)(=O)c1ccc(OC)c(NC(=O)CNCCc2ccccc2)c1	7.1µM*	-11%	-24%
Cc1sc2nc(CN(C(=O)NC3CCCCC3)C3CCCC3)[nH]c(=O)c2c1C	-3%	.	.
Cc1ccc(NC(=O)CSc2ccc3c(c2)OCCO3)c(O)c1	10µM*	.	.
Nc1c(S(=O)(=O)c2cccs2)c2nc3ccccc3nc2n1/N=C/c1cccc(O)c1	7.9µM*	?	11µM*
COc1ccc(-c2noc(CCC(=O)Nc3cccc(C)c3)n2)cc1	?	-17%	-11%
COC(=O)c1nn(-c2ccc(OC)cc2)c(=O)cc1O	10%	-4%	4%
Cc1ccc(-n2c(-c3ccccc3)nsc2=NC#N)cc1	.	3.5µM*	4.5µM*
Cc1cc(F)ccc1NC(=O)C1CCN(C(=O)c2cnn(-c3ccccc3)c2-n2cccc2)CC1	.	-11%	-4%
O=C(c1cnn2c(C(F)F)cc(-c3ccccc3)nc12)N1CCc2ccccc2C1	?	i	-16%
Cc1cccn2c(=O)c3cc(S(=O)(=O)c4ccc(F)cc4)c(=N)n(Cc4ccco4)c3nc12	2.8µM*	-14%	-6%
COc1ccc(S[C@@H]2C[C@@H](C(=O)Nc3ccc4nccnc4c3)N(C3Cc4ccccc4C3)C2)cc1	.	-12%	-1%
CC(=O)OCC(=O)C1CCC2C3CC=C4CC(O)CCC4(C)C3CCC12C (stereo not given)	16%	i	-9%
CCn1c(SCC(=O)Nc2cc3oc4ccccc4c3cc2OC)nnc1-c1cccs1	10µM*	-8%	-20%
CC(C)(O)C#Cc1ccc(C(=O)N2CCC(C(N)=O)(N3CCCCC3)CC2)o1	.	-2%	-6%
COc1ccc2c(c1)CCc1c(C(=O)Nc3c(C)nn(Cc4ccc(Cl)cc4)c3C)noc1-2	.	-9%[7.34 µM]	-5%[7.34 µM]
SMILES	HCV inh	VACV mCherry inh	Vaccinia Venus
CCCCCCCCCCCCCCCC[N+](C)(C)CCl	12%	-17%	?
COc1ccc(N2CCN(S(=O)(=O)c3ccc4oc(=O)c5ncn(C)c5c4c3)CC2)cc1	.	-9%	-3%
COc1cccc(Cn2c(Oc3ccccc3)nc3c2c(=O)n(C)c(=O)n3C)c1	?	-25%	-17%
Cc1cc(=O)n2[nH]c(-c3ccc(C(C)(C)C)cc3)cc2n1	10µM*	.	.
O=C(CN1C(=O)NC2(CCCC2)C1=O)OCc1cccc(Br)c1	17%	.	.
Cc1cc(N2CCN(C)CC2)nc2ccc(NC(=O)CCC(=O)N3CCN(c4ccc([N+](=O)[O-])cc4)CC3)cc12	11µM*	?	-29%
COc1cc2c(cc1NC(=O)CSCC(=O)O)oc1ccccc12	-15%	-23%	-6%
O=C(CSc1nc(-c2ccco2)cc(C(F)(F)F)n1)NN1CCOCC1	-17%	-9%	-6%
Nc1nc(N)c(N=Nc2ccc(Cl)cc2)c(=O)[nH]1	5.6µM*	.	.
COc1ccc2cc3cc(C(=O)N4CCN(c5ccccn5)CC4)oc3nc2c1	-18%	.	.
COc1ccc(NC(=O)c2oc3ccc(S(=O)(=O)N4CCCCC4)cc3c2C)cc1	.	-19%	-19%
OC(c1ccncc1)(c1ccc(F)cc1)c1ccc(F)cc1	2%	-21%	-11%
CC(=O)OC1CC(c2cc(C(C)(C)C)c(O)c(C(C)(C)C)c2)=NO1 (stereo not given)	?	?	-14%

Source: PubChem BioAssay
